Results filed as inconclusive are left out. The source made the active and inactive calls. Calls come from the whole dose curve; as a rule, active = well fitted inhibition curve with a large enough effect; inconclusive = small, poorly fitted or top-dose-only effect; inactive = flat fitted curve, though single readings scatter.
Key:
[1] = tested on: CRL-7250; assay: Cytotoxic Profiling of Annotated Libraries Using Quantitative High-Throughput Screening (AID 1296008); conditions: Five cell lines viability, CellTiter-Glo ATP luminescence, 48-72 h; max response: stronger effect = lower value; for max response: % is set by controls: 0 for no effect and ±100 for the full control effect
Procedure, shortened: (§1)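 Cells exposed to compounds for 48 or 72 hr at 37 degrees Celsius. Viability read as ATP-coupled luminescence with CellTiter-Glo after 10 min at room temperature.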

[2] = tested on: HEK293; assay: as above; conditions: Five cell lines viability, CellTiter-Glo ATP luminescence, 48-72 h; max response: stronger effect = lower value
Procedure, shortened: as §1

[3] = tested on: HaCat; assay: as above; conditions: Five cell lines viability, CellTiter-Glo ATP luminescence, 48-72 h; max response: stronger effect = lower value
Procedure, shortened: as §1

[4] = tested on: KB-3-1; assay: as above; conditions: Five cell lines viability, CellTiter-Glo ATP luminescence, 48-72 h; max response: stronger effect = lower value
Procedure, shortened: as §1

[5] = tested on: NIH3T3; assay: as above; conditions: Five cell lines viability, CellTiter-Glo ATP luminescence, 48-72 h; max response: stronger effect = lower value
Procedure, shortened: as §1

[6] = tested on: HACAT; assay: qHTS assay to identify novel small-molecules to repurpose for Merkel cell carcinoma treatment (AID 1296009); conditions: MCC and control cell lines, CellTiter-Glo viability, 72 h; at 44.8 µM (top of the series) unless noted
Procedure, shortened: (§2)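 Dose-response viability screen; 72 hr exposure at 37 degree celsius; CellTiter-Glo added, 10 min room temperature, luminescence read; RLUs scaled between no-cell and DMSO wells.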

[7] = tested on: HEK293T; assay: as above; conditions: MCC and control cell lines, CellTiter-Glo viability, 72 h; series mostly up to 44.8 µM
Procedure, shortened: as §2
Note: nearly all actives have a fitted effect of over 60% in size.

C[C@@H]1O[C@@H](O[C@H]2[C@H](OC(=O)[C@]34CCC(C)(C)C[C@H]3C3=CCC5[C@@]6(C)C[C@H](O)[C@H](O[C@@H]7O[C@H](CO[C@@H]8OC[C@H](O)[C@H](O)[C@H]8O)[C@@H](O)[C@H](O)[C@H]7O)C(C)(C)C6CC[C@@]5(C)[C@]3(C)C[C@H]4O)OC[C@@H](O)[C@@H]2O)[C@H](O)[C@H](O[C@@H]2OC[C@](O)(CO)[C@H]2O)[C@H]1O[C@@H]1OC[C@H](O)[C@H](O[C@@H]2OC[C@@H](O)[C@H](O)[C@H]2O)[C@H]1O (stereo partly specified)
inactive: max response [1] -6.86% | outcome [2] | outcome [3] | outcome [4] | max response [5] -1.57% | outcome [6] inactive [at 9.27 µM] | outcome [7] inactive [at 9.27 µM]

C/C(=C/CO)CC[C@@H]1[C@@]2(C)CCC[C@](C)(C(=O)O)C2CC[C@@]1(C)O (stereo partly specified)
inactive: max response [1] 2.67% | outcome [2] | outcome [3] | max response [4] 3.08% | max response [5] -1.08% | outcome [6] | Potency [7]

C=C1CCC2(OC1)OC1CC3C4CC=C5CC(O)CC(O[C@@H]6OC[C@@H](O)[C@H](O)[C@H]6O)C5(C)C4CCC3(C)C1(O)C2C (stereo partly specified)
inactive: outcome [1] | outcome [2] | outcome [3] | max response [4] -0.359% | outcome [5] | outcome [6] inactive [at 17.4 µM] | Potency [7]

COc1cc(C/C(=C/NC(C)=O)N(CC(=O)Cc2ccccc2)C(C)=O)cc2c1OCO2
inactive: max response [1] -6.34% | outcome [2] | outcome [3] | max response [4] 7.98% | max response [5] 2.9% | outcome [6] inactive [at 17.4 µM] | Potency [7]

CC(C)(O)C1=CCC23COC(C2)C(O)(C(=O)O)CCC13 (stereo unspecified)
inactive: outcome [1] | outcome [2] | outcome [3] | max response [4] 2.8% | outcome [5] | outcome [6] | Potency [7]

CCC(CCO[C@@H]1O[C@H](CO[C@H]2OC[C@](O)(CO)[C@H]2O)[C@@H](O)[C@H](O)[C@H]1O)C(C)(C)O (stereo partly specified)
inactive: max response [1] -2.81% | outcome [2] | outcome [3] | outcome [4] | max response [5] 1.97% | outcome [6] inactive [at 17.4 µM] | Potency [7]

CC(C)c1cc2c(c(O)c1O[C@@H]1O[C@H](CO)[C@@H](O)[C@H](O)[C@H]1O)CC1(O)CCC(O)C(C)(C)C1CC2 (stereo partly specified)
inactive: outcome [1] | outcome [2] | outcome [3] | max response [4] 2.46% | max response [5] 0.487% | outcome [6] inactive [at 17.4 µM] | Potency [7]

O=C(c1ccc(C#Cc2cccc(F)c2)cn1)N1CC2CC2C1 (stereo unspecified)
inactive: outcome [1] | outcome [2] | outcome [3] | outcome [4] | max response [5] 3.17% | outcome [6] | Potency [7]

COc1cc(C(C)=O)ccc1O[C@@H]1O[C@H](CO[C@@H]2O[C@@H](C)[C@H](O)[C@@H](O)[C@H]2O)[C@@H](O)[C@H](O)[C@H]1O
inactive: max response [1] -2.17% | outcome [2] | outcome [3] | outcome [4] | outcome [5] | outcome [6] inactive [at 17.4 µM] | Potency [7]

CC1(O)CCC2C(C(=O)O)=COC(OC3OC(CO)C(O)C(O)C3OC(=O)/C=C/c3ccc(O)cc3)C21 (stereo unspecified)
inactive: outcome [1] | outcome [2] | outcome [3] | max response [4] 8.2% | outcome [5] | outcome [6] inactive [at 17.4 µM] | Potency [7]

CC(=O)OC[C@@]12[C@H](O)C[C@]3(C)C(=CCC4[C@@]5(C)CC[C@H](O[C@@H]6O[C@H](C(=O)O)[C@@H](O[C@@H]7O[C@H](CO)[C@@H](O)[C@H](O)[C@H]7O)[C@H](O)[C@H]6O[C@@H]6O[C@H](CO)[C@@H](O)[C@H](O)[C@H]6O)[C@](C)(CO)C5CC[C@]43C)[C@@H]1CC(C)(C)[C@@H](OC(C)=O)[C@@H]2O (stereo partly specified)
inactive: outcome [1] | outcome [2] | outcome [3] | max response [4] 6.14% | max response [5] 0.485% | outcome [6] inactive [at 9.27 µM] | outcome [7] inactive [at 9.27 µM]

CC(=O)OC1C=C(C(=O)O)C2(CO)CCC(C)C(C)(CCc3ccoc3)C2C1 (stereo unspecified)
inactive: max response [1] -9.02% | outcome [2] | outcome [3] | outcome [4] | outcome [5] | outcome [6] inactive [at 17.4 µM] | Potency [7]

C[C@H]1[C@H](C)CC[C@]2(C(=O)O)CC[C@]3(C)C(=CC[C@@H]4[C@@]5(C)C[C@@H](O)[C@H](O)[C@@](C)(CO)[C@@H]5CC[C@]43C)[C@H]12
inactive: max response [1] 0.188% | outcome [2] | outcome [3] | outcome [4] | max response [5] 4.85% | outcome [6] | Potency [7]

C=CC(C)(C)O[C@@H]1O[C@H](CO[C@@H]2OC[C@](O)(CO)[C@H]2O)[C@@H](O)[C@H](O)[C@H]1O
inactive: max response [1] -2.3% | outcome [2] | outcome [3] | outcome [4] | outcome [5] | outcome [6] | Potency [7]

COc1cc([C@H]2OC[C@@H]3[C@@H](c4ccc(O[C@@H]5O[C@H](CO)[C@@H](O)[C@H](O)[C@H]5O)c(OC)c4)OC[C@]23O)ccc1O
inactive: max response [1] -6.95% | outcome [2] | outcome [3] | max response [4] 3.2% | outcome [5] | outcome [6] inactive [at 17.4 µM] | Potency [7]

c1ccc(Nc2nc3c(s2)CCCc2[nH]ncc2-3)nc1
inactive: max response [1] -6.19% | outcome [2] | outcome [3] | outcome [4] | max response [5] 3.95% | outcome [6] | Potency [7]

C=C1CC2[C@]3(C)C(=C(O)C(=O)[C@@]2(C)[C@]2(C(=O)OC)C(=O)C(C)OC(=O)[C@@]12C)C(C)(C)C(=O)CC3O (stereo partly specified)
inactive: max response [1] -4.87% | outcome [2] | outcome [3] | outcome [4] | max response [5] 0.571% | outcome [6] inactive [at 17.4 µM] | Potency [7]

CC(=O)O[C@@H]1[C@H](O[C@@H]2OC[C@](O)(CO)[C@H]2O)[C@@H](O[C@@H]2O[C@@H](C)[C@H](O)[C@@H](O)[C@H]2O)[C@H](OC(=O)[C@]23CCC(C)(C)C[C@H]2C2=CCC4[C@@]5(C)C[C@H](O)[C@H](O[C@@H]6O[C@H](C(=O)O)[C@@H](O)[C@H](O)[C@H]6O)[C@@](C)(C(=O)O)C5CC[C@@]4(C)[C@]2(C)CC3)O[C@@H]1C (stereo partly specified)
inactive: max response [1] -0.437% | outcome [2] | outcome [3] | outcome [4] | max response [5] 2.52% | outcome [6] inactive [at 9.27 µM] | outcome [7] inactive [at 9.27 µM]
